These are literature values, as cited in PubChem BioAssay AID977608.

A short description of this data set: literature IC50 values for PDB complexes, PDB-derived complexes (AID 977608). The settings on record: PDB protein-ligand complexes.

In all, about 4,300 compounds went through this assay and about 4,300 (100%) were called active. Cut-off not given; nearly all actives show IC50 up to about 1400 µM. So high a share suggests a set chosen from earlier hits. This is one part of the list. Square brackets hold non-standard residues; d marks the D form. Residues, ends and D or L forms follow the SMILES beside them. Peptide text beside a SMILES is read from it. * marks the point of attachment. Orn(CH(NH2)2) = NC(N)NCCC[C@H](N)C(=O)O; Abu = CC[C@H](N)C(=O)O; Dap = NC[C@H](N)C(=O)O; Propionyl = CCC(=O)*

For orientation: IC50 means the concentration at which inhibition is half-maximal. As for `CN(C)CCNC1CCN2NC=C(c3cn[nH]c3)C2N1` (stereo not drawn), the IC50 (protein: Serine/threonine-protein kinase pim-1, PDB entry 4mbi) is 0.007 µM (active).

With `Cc1ccc(C(=O)Nc2ccc(S(O)(O)O)c3cccc(S(O)(O)O)c23)cc1NC(=O)c1cccc([N+](=O)[O-])c1`, the IC50 (protein: mNV-RdRp, PDB entry 4nru) was 0.115 µM (active).

For `CCCCCCCC(=O)O[C@@H]1[C@@H](OC(=O)[C@H](C)CC)[C@@H](C)[C@@H]2[C@H]1[C@@](C)(OC(C)=O)C[C@H](OC(=O)CCC)[C@@]1(O)[C@H]2O[C@@H](O)[C@@]1(C)O`, for the setting “protein: Sarcoplasmic/endoplasmic reticulum calcium ATPase 1 (SERCA1a), PDB entry 3n5k”, the IC50 was 0.0002 µM (active).

As to `O=C(Nc1cnn(-c2cccc(C(=O)Nc3cnn([C@H]4CCNC4)c3)c2)c1)Nc1ccccc1Cl`, where the note is “protein: Mitogen-activated protein kinase 10 JNK3, PDB entry 4whz”, the IC50 is 0.001 µM (active).

For `Cc1nc2ccccc2[n+]([O-])c1C`, where the note is “protein: Peroxiredoxin-1, PDB entry 4kw6”, the IC50 was 374 µM (active).

Turning to `CC(C)C[C@@H]1NC(=O)c2c1c1c3ccccc3n(CCCCN)c1c1[nH]c3ccccc3c21`, the IC50 (protein: Proto-oncogene tyrosine-protein kinase Src, PDB entry 4mcv) was 0.0013 µM (active).

`O=C[N+](=O)CCC[P+](O)(O)O`: the IC50 is 0.03 µM (active) (protein: E. coli 1-deoxy-D-xylulose 5-phosphate reductoisomerase (DXR), PDB entry 1onp) and 2.39 µM (active) (protein: Oxidoreductase, PDB entry 3upy).

For `NC(=O)C[C@@H]1NC(=O)C2(CCCCC2)NC(=O)C[C@@H](c2ccc(C[P+](O)(O)O)cc2)/C=C/C[C@@H](Cc2cccc3ccccc23)CNC1=O`, for the setting “protein: growth factor receptor binding protein SH2 domain, PDB entry 1x0n”, the IC50 was 0.02 µM (active).

For the compound `CC(C)C1=CC2=C(C(O)C1=O)[C@@]1(C)CCCC(C)(C)[C@@H]1C(=O)C2` (stereo partly drawn), the IC50 (protein: Farnesyl pyrophosphate synthase HsFPPS-5, PDB entry 4p0v) is 1.2 µM (active).

As to `O=C(c1csc(-c2ccsc2)n1)n1ccc2ccccc21`, where the note is “protein: 3-OXOACYL-[ACYL-CARRIER-PROTEIN] REDUCTASE FABG, PDB entry 4bo6”, the IC50 was 0.18 µM (active).

For `CC[C@H](C)[C@H](NC(=O)[C@H](Cc1ccccc1)NC(=O)[C@H](Cc1ccc(O)cc1)NC(=O)[C@H](CCC(=O)O)NC(=O)[C@@H](N)CCCCN)C(=O)O` (tested in a mixture with another compound) (H-KEYFI-OH), the IC50 (protein: HLA class I histocompatibility antigen, A-2 alpha chain HLA-A*0201, PDB entry 4u6x) is 0.414 µM (active).

H-ETFEHWWSQLLS-OH: the IC50 by setting is: (protein: E3 ubiquitin-protein ligase Mdm2, PDB entry 3jzs) 0.008 µM (active); (protein: Human Protein Mdm4, PDB entry 3jzq) 0.11 µM (active).

As for H-SDFEEFSLDDIEQ-OH, the IC50 (protein: ?-thrombin, PDB entry 1thr) is 4.2 µM (active).

In the case of H-LTFEHWWAQLTS-OH, the IC50 by setting is: (protein: E3 ubiquitin-protein ligase Mdm2, PDB entry 3jzr) 0.036 µM (active); (protein: Human Protein Mdm4, PDB entry 3jzp) 0.25 µM (active).

`C#Cc1csc2c1NC(NC1CCCC1)=[N+](CC)C2O` (stereo not drawn): under “protein: High affinity cAMP-specific 3',5'-cyclic phosphodiesterase 7A PDE7A, PDB entry 4pm0”, the IC50 is 0.045 µM (active).

As for `N#Cc1ccc(-c2ccc(OCC(=O)O)cc2CN2CCN(c3ccccn3)CC2)cc1`, the IC50 (protein: PANTOTHENATE KINASE, PDB entry 4bfy) is 0.12 µM (active).

With `CCc1c(N2CCOCC2=O)cccc1S(=O)(=O)N[C@@H](Cc1cc(-c2ccc(Cl)s2)on1)C(=O)N1CCC(OC)CC1`, the half-inhibitory concentration (IC50) (protein: COAGULATION FACTOR X LIGHT CHAIN & COAGULATION FACTOR X, PDB entry 4btt) was 0.00143 µM (active).

In the case of `COCCOCCc1c(C)c2cc(OC)c(O)c(C)c2oc1=O`, the IC50 (protein: Serine/threonine-protein kinase/endoribonuclease IRE1-alpha, PDB entry 4pl3) is 0.29 µM (active).

For `Cc1cc(O)c(C(C)C)cc1N=O`, the IC50 (protein: Serine/threonine-protein kinase PLK1, PDB entry 4h71) is 35.6 µM (active).

As for `Oc1ccc(-c2nc(-c3ccc(F)cc3)c(-c3ccncc3)[nH]2)cc1`, where the note is “protein: Bromodomain-containing protein 4 BRD4-1, PDB entry 4o77”, the IC50 is 2.5 µM (active).

As to `N#Cc1ccc(O)cc1F`, the IC50 (protein: M-phase inducer phosphatase 2 CDC25B, PDB entry 4wh7) is 5000 µM (active).

As for `CC(=O)N1CCC[C@H]([C@]2(Cc3cccc(Cl)c3)C(=O)Nc3cc(Cl)ccc32)C1`, where the note is “protein: Humanized Xenopus E3 ubiquitin-protein ligase Mdm2, PDB entry 4lwt”, the IC50 is 3.9 µM (active).

As for `CCOc1c(I)cc(Cl)cc1CNCCCNC(=O)Nc1ccsc1`, the IC50 (protein: Trypanosoma brucei methionyl-tRNA synthetase, PDB entry 4mw7) was 10 µM (active).

Turning to `OCc1cc(-c2cn[nH]c2-c2ccc(F)cc2)ccn1`, the IC50 (protein: Casein kinase I isoform delta, PDB entry 4kbc) was 0.0142 µM (active).

As to `COc1ccccc1-n1c(-c2cc(O)ccc2C)c[n+]2c3c(=O)[nH]c(=O)n(C)c3[nH]c12`, under “protein: EPH receptor A3, PDB entry 4gk2”, the IC50 was 0.0016 µM (active).

For the compound `O=C1CCN(c2cccc([N+](=O)[O-])c2)C(=O)N1`, the IC50 (protein: Bifunctional protein GlmU, PDB entry 4kpz) is 1950 µM (active).

`CSCC[C@H](NC(=O)[C@@H]1CCCN1C(=O)CNC(=O)[C@H](CO[P+](O)(O)O)NC(=O)[C@H](Cc1ccc(O)cc1)NC(=O)[C@@H](NC(=O)[C@@H](N)CCCNC(N)N)[C@@H](C)O)C(=O)N[C@@H](CC(N)=O)C(=O)N[C@@H](CCCCN)C(=O)N[C@H](C(=O)O)C(C)C`: the IC50 (protein: HLA class I histocompatibility antigen, PDB entry 3bh9) is 0.117 µM (active).

As to `CCC(=O)NC[C@H](NC(=O)[C@@H](NC(=O)[C@@H]1CCCN1C(=O)[C@H](CCCNC(N)N)NC(=O)[C@H](CC(C)C)NC(=O)[C@@H](N)CCCCN)C(C)C)C(=O)N[C@@H](CCSC)C(=O)N[C@H](C(=O)N[C@@H](CCCNC(N)N)C(=O)N1CCC[C@H]1C(=O)N[C@@H](Cc1c[nH]c2ccccc12)C(=O)N[C@H](C(=O)N[C@@H](CCCNC(N)N)C(=O)O)C(C)C)C(C)C` (H-KL[Orn(CH(NH2)2)]PV[Dap](Propionyl)MV[Orn(CH(NH2)2)]PWV[Orn(CH(NH2)2)]-OH), where the note is “protein: E3 ubiquitin-protein ligase SIAH1 (T156C mutation), PDB entry 4i7c”, the half-maximal inhibitory concentration (IC50) is 0.006 µM (active).

Turning to `CC[C@H](NC(=O)[C@@H](NC(=O)[C@@H]1CCCN1C(=O)[C@H](CCCNC(N)N)NC(=O)[C@@H](N)CC(C)C)C(C)C)C(=O)N[C@@H](CCSC)C(=O)N[C@H](C(=O)N[C@@H](CCCNC(N)N)C(=O)N1CCC[C@H]1C(=O)N[C@H](C(=O)N[C@H](C(=O)O)C(C)C)[C@@H](C)O)C(C)C` (H-L[Orn(CH(NH2)2)]PV[Abu]MV[Orn(CH(NH2)2)]PTV-OH), the IC50 (protein: E3 ubiquitin-protein ligase SIAH1, PDB entry 4i7b) was 2 µM (active).

On to `CCC(=O)NCCCC[C@H](NC(=O)[C@@H]1CCCN1C(=O)[C@H](CCCNC(N)N)NC(=O)[C@@H](NC(=O)[C@H](CCSC)NC(=O)[C@H](C)NC(=O)[C@@H](NC(=O)[C@@H]1CCCN1C(=O)[C@H](CCCNC(N)N)NC(=O)[C@H](CC(C)C)NC(=O)[C@H](CCCCN)NC(C)=O)C(C)C)C(C)C)C(=O)N[C@H](C(=O)N[C@@H](CCCNC(N)N)C(=O)O)C(C)C` (Ac-KL[Orn(CH(NH2)2)]PVAMV[Orn(CH(NH2)2)]PK(Propionyl)V[Orn(CH(NH2)2)]-OH), for which the IC50 (protein: E3 ubiquitin-protein ligase SIAH1, PDB entry 4i7d) is 0.1 µM (active).
